High-throughput results from PubChem.
CYP2C19 act: cytochrome P450 2C19 (human) activation. recombinant CYP2C19, luciferin-H EGE luminescence; hits give high values; 0 = fully inhibited enzyme, 1 = untreated enzyme. P33261. activation factor at 5 µM. 96,000 tested, under 10 active;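 active = activation factor of at least 2 at 5 µM in the primary screen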;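 also: 0 = wells with 2.5 mM tranylcypromine and 1 = vehicle-only wells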
Target sequence (P33261 whole entry, looked up): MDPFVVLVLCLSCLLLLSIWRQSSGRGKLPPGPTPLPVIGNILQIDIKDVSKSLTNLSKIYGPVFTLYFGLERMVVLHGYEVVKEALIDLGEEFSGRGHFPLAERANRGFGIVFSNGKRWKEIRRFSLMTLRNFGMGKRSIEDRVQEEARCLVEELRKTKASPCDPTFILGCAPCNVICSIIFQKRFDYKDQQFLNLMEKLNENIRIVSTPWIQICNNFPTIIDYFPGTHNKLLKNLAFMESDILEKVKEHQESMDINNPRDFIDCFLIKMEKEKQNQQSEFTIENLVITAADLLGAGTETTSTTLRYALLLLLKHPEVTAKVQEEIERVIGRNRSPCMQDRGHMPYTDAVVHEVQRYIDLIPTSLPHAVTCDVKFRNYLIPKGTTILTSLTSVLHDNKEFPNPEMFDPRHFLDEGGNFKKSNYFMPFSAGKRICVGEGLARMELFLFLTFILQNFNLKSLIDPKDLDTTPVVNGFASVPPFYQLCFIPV
CYP2C9 inh: human CYP2C9 inhibition | P11712 | CYP2C9 Supersomes, luciferin-H conversion, luminescence | inhibition, % at 5 µM | 96,000 compounds, 20% hits | AID 777;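 active = blocking of liver enzyme CYP2C9 beyond about 50% at 5 µM, limit read from the data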
MRP1 act: activators of MRP-1; H69AR cells + doxorubicin, viability rescue, CellTiter-Glo; viability increase, % at 10 µM; 140,000 compounds, 0.61% hits; AID 799;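 active = viability gain under doxorubicin at or above a set limit, the compound median plus 3 SD, cut at about 4.7% in these data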;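 also: MRP-1 overexpressing cells given doxorubicin 25 µM after compound pretreatment; 18-22 h compound pretreatment then 72 h with doxorubicin before readout; 0% = doxorubicin-only wells and 100% = vehicle-treated cells without doxorubicin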
CYP2C19 inh: human CYP2C19 inhibition. P33261. CYP2C19 Supersomes, luciferin-H EGE luminescence, 30 min. 96,000 compounds, 21% hits. AID 778. inhibition, % at 5 µM;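 active = CYP2C19 inhibition above a set limit at 5 µM in the primary screen, cut at about 50% in these data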;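 also: plate controls were negative control wells for no effect and 2.5 mM tranylcypromine positive control for full effect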
MRP resist rev: reverses drug resistance mediated by MRP | H69AR cells + 2 uM doxorubicin, CellTiter-Glo, 72 h | differential viability (reversal), % at 10 µM | 85,000 compounds, 0.04% hits | AID 602;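 active = viability drop by adding the cancer drug above about 55%, with treated viability meeting a 40% cutoff, limit read from the data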;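 also: viability without doxorubicin minus viability with 2 µM doxorubicin for each compound; larger differential means the compound sensitizes cells more to doxorubicin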
CYP2C9 activ: CYP2C9 (human) activation; P11712; recombinant CYP2C9, luciferin-H conversion, luminescence; hits give high values; factor 1 = untreated enzyme, 0 = blocked; activation factor at 5 µM; 96,000 compounds, 1.4% hits; AID 1024;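 active = activation factor of 2 or more for CYP2C9 at a 5 µM dose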;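 also: 0 = sulfaphenazole-blocked wells and 1 = vehicle-only wells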
Starred values were filed as active, the others as inactive. Hits are enriched below; roughly 21% of the tested compounds scored in any of these assays.

CCCCCCc1cc2cc(-c3nnc(-c4ccccc4OC)o3)c(=O)oc2cc1O was read as CYP2C19 act 0.5, CYP2C9 inh 96.7*, MRP1 act -2.8, CYP2C19 inh 48.3, MRP resist rev -0.2 and CYP2C9 activ 0.
CSCC(=O)NS(=O)(=O)c1ccc(C)cc1 was read as MRP1 act -1.4.
Screening c1ccc(CN2CCC3(CC2)Nc2ccccc2CO3)cc1 returned CYP2C19 act 0.1, CYP2C9 inh 7.8, MRP1 act -4.2, CYP2C19 inh 90.7*, MRP resist rev -0.2 and CYP2C9 activ 0.9.
`Nc1ccc2[nH]ncc2c1` gave MRP1 act -1.3 and MRP resist rev -17.1.
Screening COc1ccc(NS(=O)(=O)c2cccc(C(=O)NNC(=O)c3cc(C)oc3C)c2)cc1 returned MRP1 act -1.1.
`Cn1c(CSCc2ccc(F)cc2)nnc1SCC(=O)N1CCN(c2ccccc2)CC1` gave CYP2C19 act 1, CYP2C9 inh 5.3, MRP1 act 1.5, CYP2C19 inh -1.7 and CYP2C9 activ 0.9.
`CC(C)CC(=O)Nc1ccc(S(=O)(=O)NCc2ccco2)cc1` gave CYP2C19 act 1.1, CYP2C9 inh 45.6, MRP1 act -3.4, CYP2C19 inh -6.7, MRP resist rev 23.4 and CYP2C9 activ 0.5.
For O=C(Cc1ccccc1)Nc1ccc(N2CCOCC2)cc1N1CCOCC1 the results were CYP2C19 act 0.7, CYP2C9 inh 16.5, MRP1 act -1.9, CYP2C19 inh 29.2, MRP resist rev 19.8 and CYP2C9 activ 0.8.
Screening Cc1nc(-c2coc3cc(O)c(C)cc3c2=O)cs1 returned CYP2C19 act 0.3, CYP2C9 inh 3.6, MRP1 act -1.5, CYP2C19 inh 68.0*, MRP resist rev -2.7 and CYP2C9 activ 1.
Screening CC(C)c1ccc(OCC(=O)N(Cc2ccccc2)c2ccccn2)cc1 returned MRP1 act -0.9.
CSCCC(NC(=O)c1ccco1)C(=O)OCC(=O)Nc1sccc1C#N (centres undefined) was read as CYP2C19 act 0.4, CYP2C9 inh 78.1*, MRP1 act -1.5, CYP2C19 inh 55.3*, MRP resist rev 10.5 and CYP2C9 activ 0.2.
For CC(=O)c1cccc(NC(=O)COc2ccc(S(=O)(=O)N3CCCCC3)cc2)c1 the results were CYP2C19 act 0.3, CYP2C9 inh 67.4*, MRP1 act -4.3, CYP2C19 inh 66.6*, MRP resist rev -3.5 and CYP2C9 activ 0.3.
Screening O=C(/C=C/c1ccccc1)CC(O)(c1ccccc1)C(F)(F)C(F)F (centres undefined) returned CYP2C19 act 0.5, CYP2C9 inh 43.0, MRP1 act -3.3, CYP2C19 inh 45.5, MRP resist rev -4.7 and CYP2C9 activ 0.6.
CCOc1ccccc1N1CSC2=C(C#N)C(c3c(OC)ccc4ccccc34)CC(=O)N2C1 (centres undefined) was read as CYP2C19 act 0.2, CYP2C9 inh 99.9*, MRP1 act -3.7, CYP2C19 inh 75.1*, MRP resist rev 33.8 and CYP2C9 activ 0.
O=C(O)CNS(=O)(=O)c1ccc(Br)s1 was read as CYP2C19 act 1.1, CYP2C9 inh -7.8, MRP1 act -0.5, CYP2C19 inh -9.0, MRP resist rev -5.8 and CYP2C9 activ 1.1.
`CCN(CC)S(=O)(=O)c1ccc(Cl)c(C(=O)Oc2cccc(-c3cnc4ccccc4n3)c2)c1` gave CYP2C19 act 0.8, CYP2C9 inh 46.2, MRP1 act -4.3, CYP2C19 inh 17.3 and CYP2C9 activ 0.5.
Screening Cc1ccc(NC(=O)COC(=O)C(NS(=O)(=O)c2ccc(Cl)cc2)C(C)O)cc1 (centres undefined) returned MRP1 act -1.0.
Screening O=C(/C=C/c1ccc2c(c1)OCO2)NCCSCc1cccc(Cl)c1 returned CYP2C19 act 0.7, CYP2C9 inh 43.0, MRP1 act -3.0, CYP2C19 inh 25.3 and CYP2C9 activ 0.6.
Cc1cc(NC(=O)C2CCC2)n(-c2ccccn2)n1 was read as CYP2C19 act 0.6, CYP2C9 inh -195.1, MRP1 act 1.0, CYP2C19 inh 38.1, MRP resist rev 7.3 and CYP2C9 activ 3*.
`O=C1CC(C(=O)N2CCOCC2)C2(CCCC2)O1` (centres undefined) gave CYP2C19 act 0.9, CYP2C9 inh 3.9, MRP1 act -0.6, CYP2C19 inh 10.8, MRP resist rev 21.0 and CYP2C9 activ 1.
`CC(C)CC(=O)Nc1nnn(C)n1` gave CYP2C19 act 0.8, CYP2C9 inh -5.7, MRP1 act 0.9, CYP2C19 inh 15.0 and CYP2C9 activ 1.1.
For Cc1cc(C)n2nc(SCC(=O)c3cc(C)n(-c4cc(C)on4)c3C)nc2n1 the results were CYP2C19 act 0.7, CYP2C9 inh 9.6, MRP1 act -1.8, CYP2C19 inh 34.1, MRP resist rev 5.8 and CYP2C9 activ 0.9.
Screening CCCCN(CCCC)C(=O)CSc1nnc2n(C)c(=O)c3c4c(sc3n12)CCCC4 returned MRP1 act -2.8.
Screening C/C(CCc1ccc2c(c1)OCO2)=N\N=C1\NC(=O)CC(C(=O)Nc2ccc(Cl)cc2)S1 (centres undefined) returned CYP2C19 act 0.7, CYP2C9 inh 75.4*, MRP1 act -0.9, CYP2C19 inh 29.9 and CYP2C9 activ 0.2.
Screening Cc1ccc(S(=O)(=O)N2CCN=C2c2ccccc2)cc1C returned MRP1 act -1.5 and MRP resist rev 4.2.
For O=C(c1ccccc1)c1ccc(N2CCOCC2)c(F)c1 the results were CYP2C19 act 0.3, CYP2C9 inh 8.9, MRP1 act -2.3, CYP2C19 inh 66.7*, MRP resist rev 15.6 and CYP2C9 activ 0.9.
Screening Cc1sc2nc(CN(C(=O)c3cccs3)C3CCCC3)[nH]c(=O)c2c1C returned CYP2C19 act 0.9, CYP2C9 inh 73.8*, MRP1 act -4.2, CYP2C19 inh 12.0, MRP resist rev -0.7 and CYP2C9 activ 0.3.
O=C(c1ccco1)N1CCN(CC(=O)N2c3ccccc3CCc3ccccc32)CC1 was read as CYP2C19 act 0.8, CYP2C9 inh 61.1*, MRP1 act -2.1, CYP2C19 inh 16.9, MRP resist rev -2.1 and CYP2C9 activ 0.4.
Screening CCCSc1nc(N2CCCC2)c2c(c1C#N)CC(C)(C)OC2 returned CYP2C19 act 0.4, CYP2C9 inh 93.7*, MRP1 act -2.6, CYP2C19 inh 57.3*, MRP resist rev -0.9 and CYP2C9 activ 0.1.
O=C(NCC1CCCO1)c1cnn2c1NC(c1ccccc1)CC2C(F)(F)F (centres undefined) was read as CYP2C19 act 0.9, CYP2C9 inh 36.3, MRP1 act -2.4, CYP2C19 inh 12.9, MRP resist rev 6.4 and CYP2C9 activ 0.6.
For COc1ccc2nc(NC(=O)C(NS(=O)(=O)c3cccs3)C(C)C)sc2c1 (centres undefined) the results were CYP2C19 act 0.4, CYP2C9 inh 63.4*, MRP1 act -0.9, CYP2C19 inh 55.1*, MRP resist rev 3.2 and CYP2C9 activ 0.4.
For CCOCCCn1c(-c2ccc(Cl)cc2)n[nH]c1=S the results were CYP2C19 act 0.2, CYP2C9 inh 50.6*, MRP1 act -4.2, CYP2C19 inh 84.0*, MRP resist rev 0.6 and CYP2C9 activ 0.5.
